# POLK inh: DNA polymerase kappa (human) inhibition. AID 588579. Q9UBT6. Potency, µM (highest dose often 107 µM), for the others: top-dose activity, negative = inhibition, most hits filed as inhibitors. hit rate 0.53% among 400,000. purified Pol kappa, fluorescent DNA synthesis assay, 10 min; note: potency is the fitted concentration of half-maximal effect; % is set by controls: 0 for no effect and ±100 for the full control effect
#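 Inhibition of 10 nM Pol kappa is measured by a fluorescent read-out at 0 and 10 min following addition of 50 nM substrate (final), with a 15-min room-temperature compound preincubation.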
# PI5P4K alpha inh: blocks human PI5P4K alpha kinase activity; P48426; PI5P4Kalpha enzyme, ADP-Glo luminescence, 60 min; hits give low values; hit rate 1.2% among 330,000; max response, %; active = max response of -50% or lower; inconclusive = between -30% and -50%; inactive = -30% or higher; note: value at the top dose of about 77 µM; % is set by controls: 0 for no effect and ±100 for the full control effect
#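 Compounds were pin-transferred onto PI5P4Kalpha and substrate in HEPES pH 7.4 buffer with EGTA, CHAPS and 5% DMSO. ATP (5 microM final) started the reaction, which ran 60 minutes at room temperature before ADP-Glo detection.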
# POLH inh: DNA polymerase eta (human) inhibition; hit rate 1.2% among 390,000; Q9Y253; AID 588591; recombinant Pol eta, fluorescent DNA replication assay; Potency, µM (series often up to 114 µM), for the others: at the highest dose activity change, negative = inhibition, hits mostly inhibitors; note: potency is the fitted concentration of half-maximal effect; % is set by controls: 0 for no effect and ±100 for the full control effect
#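 Fluorescent replication assay: 50 nM final substrate added after a 15 min room-temperature compound preincubation with 10 nM enzyme. Signal taken at 0 min and again at 10 min.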
# WRN helicase inh: WRN helicase (human) inhibition; Q14191; hit rate 0.46% among 360,000; WRN helicase unwinding, fluorescent forked duplex, kinetic; Potency, µM (doses to about 114 µM), inactives show at the top dose activity change, negative = inhibition, usual class: inhibitors; note: potency is the fitted concentration of half-maximal effect; % is set by controls: 0 for no effect and ±100 for the full control effect; nearly all actives have a fitted effect of over 55% in size
# Target sequence (Q14191 whole entry, looked up): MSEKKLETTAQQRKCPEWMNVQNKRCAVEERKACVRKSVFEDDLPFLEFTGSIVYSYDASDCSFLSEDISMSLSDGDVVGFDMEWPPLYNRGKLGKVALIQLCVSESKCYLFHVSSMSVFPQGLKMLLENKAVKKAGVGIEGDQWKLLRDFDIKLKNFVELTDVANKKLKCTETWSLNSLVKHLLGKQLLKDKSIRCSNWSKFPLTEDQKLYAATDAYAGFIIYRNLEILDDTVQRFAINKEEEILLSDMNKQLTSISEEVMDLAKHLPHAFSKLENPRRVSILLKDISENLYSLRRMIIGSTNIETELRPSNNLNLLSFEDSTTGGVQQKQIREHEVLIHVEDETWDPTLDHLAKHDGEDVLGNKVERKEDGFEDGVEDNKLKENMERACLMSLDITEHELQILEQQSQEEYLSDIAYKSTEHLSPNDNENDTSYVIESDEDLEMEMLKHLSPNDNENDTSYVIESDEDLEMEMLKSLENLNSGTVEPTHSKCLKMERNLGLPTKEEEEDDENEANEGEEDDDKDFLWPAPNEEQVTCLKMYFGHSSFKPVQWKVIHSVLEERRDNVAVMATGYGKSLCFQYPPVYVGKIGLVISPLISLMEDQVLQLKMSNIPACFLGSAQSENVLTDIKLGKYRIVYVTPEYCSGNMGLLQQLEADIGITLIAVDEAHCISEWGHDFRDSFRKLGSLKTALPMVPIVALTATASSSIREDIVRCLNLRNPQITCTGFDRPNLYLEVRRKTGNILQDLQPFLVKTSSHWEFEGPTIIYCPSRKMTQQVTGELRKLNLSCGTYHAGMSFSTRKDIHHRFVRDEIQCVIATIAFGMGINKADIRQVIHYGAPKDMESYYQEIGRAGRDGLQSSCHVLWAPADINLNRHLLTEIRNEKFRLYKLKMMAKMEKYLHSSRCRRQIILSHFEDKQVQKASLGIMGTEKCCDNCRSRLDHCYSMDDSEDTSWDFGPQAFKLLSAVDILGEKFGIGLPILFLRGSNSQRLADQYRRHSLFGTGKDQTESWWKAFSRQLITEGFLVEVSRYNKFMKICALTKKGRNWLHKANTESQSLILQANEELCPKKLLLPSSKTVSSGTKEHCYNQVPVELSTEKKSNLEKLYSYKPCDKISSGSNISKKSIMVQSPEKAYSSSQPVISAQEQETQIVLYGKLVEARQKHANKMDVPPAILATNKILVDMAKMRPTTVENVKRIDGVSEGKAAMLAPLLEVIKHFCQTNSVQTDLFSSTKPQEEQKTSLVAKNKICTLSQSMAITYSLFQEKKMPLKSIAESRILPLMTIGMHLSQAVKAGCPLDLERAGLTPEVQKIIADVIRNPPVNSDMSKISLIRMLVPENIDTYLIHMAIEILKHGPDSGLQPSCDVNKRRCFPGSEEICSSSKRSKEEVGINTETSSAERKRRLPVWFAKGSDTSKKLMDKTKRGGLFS
#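 WRN at 20 nM final preincubated with compound 15 min at room temperature; reaction started with 100 nM fluorophore/quencher forked duplex oligonucleotide and 2 mM ATP final. Unwinding followed kinetically by red fluorescence (ex 525, em 598 nm).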
# POLB inh: inhibitors of human DNA polymerase beta. hit rate 1.3% among 340,000. Potency, µM (doses to about 114 µM), inactives show top-dose activity change, negative = inhibition, actives largely listed as inhibitors. P06746. Pol beta primer extension/strand displacement, fluorescence kinetic; note: potency is the fitted concentration of half-maximal effect; % is set by controls: 0 for no effect and ±100 for the full control effect
#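 Kinetic readout of DNA synthesis with strand displacement by Pol beta. Compound and 10 nM enzyme sit 15 min at room temperature; 50 nM substrate starts the reaction, read immediately and at 10 min.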
# POLI inh: inhibitors of human DNA polymerase iota; Pol iota fluorescent replication assay, 10 min; hit rate 1% among 390,000; Potency, µM (series often up to 115 µM), without a hit: top-dose activity, negative = inhibition, hits mostly inhibitors; Q9UNA4; AID 588590; note: potency is the fitted concentration of half-maximal effect
#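 Fluorescent replication assay read twice, at 0 min and 10 min after adding 50 nM (final) substrate. Enzyme (10 nM) and compounds were first incubated 15 min at room temperature; enzyme-free buffer wells were negative controls.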
# An asterisk follows results filed as active; ? = inconclusive; / = no result shown; [ ] = dose if it differs, or a comment. In the library only some 2.8% were active in any assay of this set; here they are far more common. Unless noted, calls come from the whole dose curve; as a rule, active = well fitted curve in the direction sought with a large enough effect; inconclusive = small, poorly fitted or top-dose-only effect, or another doubt; inactive = no such curve, though single readings can be large; an effect the other way counts as inactive or inconclusive.
SMILES,POLK inh,PI5P4K alpha inh,POLH inh,WRN helicase inh,POLB inh,POLI inh
O=[N+]([O-])c1ccc(/C=N/Nc2nc3ccccc3o2)cc1,-3%,2,-1%,-2%,45µM*,-1%
O=c1[nH]c(-c2ccccc2)cs1,1%,3,-10%,3%,8%,32%
Cc1cccc(NC(=O)C2CCN(C(=O)c3ccc(F)cc3)CC2)n1,-1%,-3,-14%,-3%,/,6%
C#CCOCCOCCOCCNc1nc(N2CCOCC2)nc(N2CCN(C(=O)[C@H](Cc3cc4ccccc4[nH]3)n3cc([C@@H](N)C(C)CC)nn3)CC2)n1 (stereo partly specified),3%,2,-24%,-5%,-7%,?
CC(C)CC1NC(=S)N(C2CCCCC2)C1=O (stereo unspecified),-9%,-59*,-19%,?,12%,-11%
O=C(Nc1c(C(=O)Nc2ccc(F)cc2)oc2ccccc12)c1ccccc1F,4%,/,-19%,/,16%,21%
COc1cc(/C=N/Nc2ccc(Cl)c(C(=O)O)c2)ccc1OC(=O)c1ccccc1F,-13%,1,-19%,-6%,?,?
CC1=NN(c2ccccc2)C(=O)C1N=Nc1ccc(N)cc1 (stereo unspecified),-11%,-9,-5%,-17%,22µM*,?
Cc1ccccc1NC(=O)Cc1nc(COC(=O)c2ccc(S(C)(=O)=O)c([N+](=O)[O-])c2)cs1,-10%,-22,22µM*,-27%,/,?
CN(C)c1ccc(/C=C/c2nc3ccccc3c(=O)n2-c2ccc(C(=O)O)cc2)cc1,?,2,25µM*,-5%[11.6 µM],-1%,?
Cc1ccc(NC(=O)CSc2nc(-c3cccs3)nc3cc(=O)[nH]n23)cc1,-34%,/,79µM*,/,32µM*,?
S=c1[nH]c2cc(Cl)c3cccnc3c2o1,5%,-53*,-15%,-9%[57.1 µM],-1%,44%
O=C(O)/C=C/c1ccc(S(=O)(=O)Nc2cccnc2)cc1,-6%,10,2%,-32%,3%,142%
Cc1cc(C(=O)N/N=C/c2cccc3ccccc23)c(C)o1,-5%,0,-22%,4%,-1%,10%
CCOCCCNC(=O)C(c1ccc(C)cc1)N(Cc1ccc2c(c1)OCO2)C(=O)c1ccccc1O (stereo unspecified),1%,/,-2%,/,-3%,19%
COc1cccc(C(=O)Nc2cc(C(=O)NCCc3ccccc3)ccc2Cl)c1,-4%[60.1 µM],/,-7%,2%,-1%,5%
CC(C)CCOc1ccc(C(=O)Nc2sc3c(c2C#N)CCCCC3)cc1,89µM*,/,8%,/,7%,-83%
CCOc1ccc(NC(=O)CC2Nc3cccc4cccc(c34)NC2=O)cc1 (stereo unspecified),?,/,4%,/,31%,5µM*
O=C(CCSCc1ccc(Cl)cc1)N1CCN(c2ccccc2F)CC1,-7%[60.1 µM],/,9%,/,4%,-10%
CCOC(=O)C1=C(CSc2nc(CC)c(C)cc2C#N)OC(N)=C(C#N)C1c1ccc(OC)cc1 (stereo unspecified),-11%,-13,-23%,-18%,1%,?
O=C(Cc1ccccc1Cl)NC1(O)C(=O)c2ccccc2C1=O,-4%,2,?,1%[11.6 µM],4%,5µM*
Cc1ccccc1-c1nnnn1C1CCS(=O)(=O)C1 (stereo unspecified),9%,0,5%,0%,-29%,-17%
CN1C(C(=O)Nc2ccccn2)C(=O)c2sc(Cl)cc2S1(=O)=O (stereo unspecified),-10%[60.1 µM],/,/,/,/,/
CCOC(=O)C1(CC2CC2)CCN(Cc2ccc(OC)cc2F)CC1,-24%,2,-21%,-4%,89µM*,156%
Cc1ccc(C(=O)c2cn(CC(=O)Nc3ccc(C)cc3Cl)c3nc(C)ccc3c2=O)cc1,0%,/,-5%,/,-15%,2%
SMILES,POLK inh,PI5P4K alpha inh,POLH inh,WRN helicase inh,POLB inh,POLI inh
Cc1ccc(C)c(NC(=O)CN2C(=O)CCc3ccccc32)c1,?,/,-6%,/,22µM*,79µM*
CSc1ccc(/C=C2\C=C(C(O)c3ccc(SC)cc3)c3ccccc32)cc1 (stereo unspecified),-7%,/,/,/,/,3%
CC(C)c1ccc(CN(C(=O)/C=C/c2ccco2)C2CCS(=O)(=O)C2)cc1 (stereo unspecified),-24%,-28,?,?,?,?
C=CCn1c(COc2ccc(Cl)cc2)nnc1SCc1ccc(C#N)cc1,-10%,-80*,-2%,0%,1%,-17%
CCOC(=O)CSc1nc2ccc(NC(=O)c3ccc(C)cc3)cc2s1,-2%,/,-18%,/,-3%,15%
Cc1n[nH]c2c([N+](=O)[O-])c(=O)[nH]c(=O)n12,-2%,-67*,-8%,-6%,/,-1%
COc1c(Cl)cc(Br)c(OC)c1C(=O)NC(=O)Nc1nc(C)cc(C)n1,3%,0,-14%,5%,?,61%
O=C(COC(=O)CNC(=O)c1ccc(-c2ccccc2)cc1)NCc1ccco1,-10%,-28,-22%,-14%,8.9µM*,70%
COc1ccc2nc(/C(C#N)=C\c3ccc(C(=O)O)cc3)[nH]c2c1,-19%,?,22µM*,?,-2%,57%
OC1NC(=S)N(c2ccccc2)C1O (stereo unspecified),-1%,9,-3%,-10%,27%,19%
COc1ccc2ccccc2c1C1CC(=O)N2CN(C)CSC2=C1C#N (stereo unspecified),-30%,-84*,-2%,-30%,2%,-11%
O=C(O)c1ccc(N2C(=O)CC(N3C(=O)/C(=C/c4ccc(Cl)cc4)SC3=S)C2=O)cc1 (stereo unspecified),-28%,-64*,?,2%[11.6 µM],-1%,?
CC1(C)C=Cc2c(c3c(c4c(=O)c(-c5ccc(O)cc5)coc24)OC(C)(C)CC3)O1,-9%,-28,-14%,-2%,11µM*,3%
O=C(CCNS(=O)(=O)c1ccc2[nH]c(=O)oc2c1)NCc1ccccc1,-4%,-6,9%,-2%,-7%,-9%
O=C(CCl)N1N=C(c2cccs2)CC1c1ccco1 (stereo unspecified),-5%,-7,?,-2%,-26%,98%
COc1ccccc1N1CCN(C(=O)C(CCSC)NS(=O)(=O)c2ccc3c(c2)oc(=O)n3C)CC1 (stereo unspecified),-10%[60.1 µM],/,-12%,/,10%,5%
CCCCN1C(=O)C(=O)c2cc(Cl)ccc21,-7%,-17,-22%,-9%,/,?
Cc1ccc(S(=O)(=O)NN=CC=CC=NNS(=O)(=O)c2ccc(C)cc2)cc1,/,-61*,-9%,3%,/,/
O=C(C(=O)N1CCC(Cc2ccccc2)CC1)c1ccccc1Br,/,-2,/,-5%,/,/
COc1cc(/C=N/NC(=O)c2ccc3nc[nH]c3c2)cc(OC)c1OC,?,-12,?,-15%,7.1µM*,16µM*
Cc1c(NC(=O)C(C)OC(=O)c2cccnc2Cl)c(=O)n(-c2ccccc2)n1C (stereo unspecified),5%,-1,-9%,3%,/,79µM*
O=C(O)c1ccc2c(c1)S(=O)(=O)c1cc(Cl)ccc1C2=O,6%,-52*,-13%,5%,/,-5%
